Laboratory results: PubChem BioAssay AID1159580 (chemical genetic matrix, 2015)
Several values for one entry are separate records, joined by “and”; a condition that tells them apart may be missing. Identical values can stand only once. Screen size: about 5,500 compounds; about 2,000 (36%) were called active. Not shown: some 18% with an inconclusive outcome. Cut-off read from the data, not from the text of the source: active = normalized growth mostly below about 0.91 (no sharp cut-off); inconclusive = no clear call, values can overlap the other calls; inactive = mostly above about 0.92. The list shows a part of the results.

Experiment: chemical genetic growth profiling, strain panel (AID 1159580);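 note: tested at 20 µM; growth read once vehicle control cultures reached saturation at 30 °C; 1 = growth at the plate median or of vehicle wells; lower values mean less growth of the strain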
Conditions: S. cerevisiae deletion strains, growth OD

Measured: normalized growth

CC1=CC(=O)CC(C)(C)C1(O)/C=C/C(C)=C\C(=O)O (stereo not given)
inactive: locus YAL013W, strain DEP1, active compounds read low 0.986 | locus YAL021C, strain ccr4, active compounds read low 0.996 | locus YAL026C, strain drs2, active compounds read low 1.03 | locus YAL030W, strain snc1, active compounds read low 1.02 | locus YBL061C, strain skt5, active compounds read low 1.02 | locus YBR009C, strain hhf1, active compounds read low 1.01 | locus YBR021W, strain FUR4, active compounds read low 1.02 | locus YBR023C, strain chs3, active compounds read low 1.03 | locus YBR171W, strain sec66, active compounds read low 1.02 | locus YBR229C, strain ROT2, active compounds read low 0.948 | locus YBR231C, strain swc5, active compounds read low 1.03 | locus YBR279W, strain paf1, active compounds read low 1.01 | locus YCL011C, strain gbp2, active compounds read low 1.02 | locus YCL016C, strain dcc1, active compounds read low 1.01 | locus YCL029C, strain bik1, active compounds read low 0.973 | locus YCL069W, strain vba3, active compounds read low 1.01 | locus YCR088W, strain abp1, active compounds read low 1.03 | locus YDL005C, strain med2, active compounds read low 1.03 | locus YDL035C, strain GPR1, active compounds read low 0.981 | locus YDL040C, strain nat1, active compounds read low 1.02 | locus YDL074C, strain BRE1, active compounds read low 0.985 | locus YDL101C, strain DUN1, active compounds read low 0.987 | locus YDL134C, strain PPH21, active compounds read low 0.984 | locus YDL185W, strain tfp1, active compounds read low 0.953 | locus YDL192W, strain arf1, active compounds read low 0.983 | locus YDR001C, strain nth1, active compounds read low 1.03 | locus YDR069C, strain doa4, active compounds read low 1.04 | locus YDR101C, strain arx1, active compounds read low 1.01 | locus YDR137W, strain rgp1, active compounds read low 1.01 | locus YDR150W, strain NUM1, active compounds read low 0.979 | locus YDR159W, strain sac3, active compounds read low 1.03 | locus YDR162C, strain NBP2, active compounds read low 0.979 | locus YDR195W, strain ref2 1.03 | locus YDR297W, strain sur2, active compounds read low 1.03 | locus YDR318W, strain mcm21, active compounds read low 0.979 | locus YDR334W, strain swr1, active compounds read low 1.02 | locus YDR335W, strain msn5, active compounds read low 1.03 | locus YDR388W, active compounds read low 0.985 | locus YDR392W, strain spt3, active compounds read low 1.01 | locus YDR502C, strain sam2, active compounds read low 0.993 | locus YEL003W, strain gim4, active compounds read low 1.02 | locus YEL037C, strain rad23, active compounds read low 1.02 | locus YEL061C, strain CIN8 (second series), active compounds read low 1.03 | locus YEL061C, strain CIN8, active compounds read low 0.986 | locus YER015W, strain faa2, active compounds read low 1.02 | locus YER016W, strain bim1, active compounds read low 1.01 | locus YER110C, active compounds read low 0.96 | locus YER111C, strain swi4, active compounds read low 1.02 | locus YER155C, strain BEM2 (second series), active compounds read low 1.05 | locus YER155C, strain BEM2, active compounds read low 0.995 | locus YER167W, strain BCK2, active compounds read low 0.988 | locus YFR010W, strain ubp6, active compounds read low 1.04 | locus YGL078C, strain dbp3, active compounds read low 0.987 | locus YGL086W, strain mad1, active compounds read low 1 | locus YGL167C, strain pmr1, active compounds read low 1.01 | locus YGL173C, strain kem1, active compounds read low 1.01 | locus YGL227W, strain vid30, active compounds read low 1.03 | locus YGL240W, strain doc1, active compounds read low 1.03 | locus YGL248W, strain PDE1, active compounds read low 0.977 | locus YGL253W, strain hxk2, active compounds read low 1.03 | locus YGR078C, strain PAC10, active compounds read low 0.983 | locus YGR135W, strain pre9, active compounds read low 0.976 | locus YGR252W, strain gcn5, active compounds read low 0.976 | locus YHR013C, strain ard1, active compounds read low 1.03 | locus YHR027C, strain rpn1, active compounds read low 1.02 | locus YHR030C, strain SLT2, active compounds read low 0.988 and 1.01 | locus YHR079C, strain IRE1 (second series), active compounds read low 0.974 | locus YHR079C, strain IRE1, active compounds read low 0.974 | locus YHR094C, strain hxt1, active compounds read low 0.966 | locus YHR129C, strain ARP1, active compounds read low 0.989 | locus YHR142W, strain chs7, active compounds read low 1.02 | locus YHR200W, strain rpn10, active compounds read low 0.984 | locus YIL066C, strain RNR3, active compounds read low 0.976 | locus YIL073C, strain SPO22, active compounds read low 0.896 | locus YIL125W, strain kgd1, active compounds read low 0.982 | locus YIR030C, strain dcg1, active compounds read low 0.983 | locus YJL092W, strain hpr5, active compounds read low 1.02 | locus YJL095W, strain BCK1 (second series), active compounds read low 1.02 | locus YJL095W, strain BCK1, active compounds read low 0.989 and 1.04 | locus YJL115W, strain asf1, active compounds read low 1.03 | locus YJL129C, strain trk1, active compounds read low 1.08 | locus YJL134W, strain LCB3, active compounds read low 0.973 | locus YJL154C, strain vps35, active compounds read low 1.02 | locus YJL164C, strain tpk1, active compounds read low 1.01 | locus YJL166W, strain qcr8, active compounds read low 1.04 | locus YJL168C, strain set2, active compounds read low 0.982 | locus YJL187C, strain SWE1 (second series), active compounds read low 0.972 | locus YJR043C, strain POL32, active compounds read low 0.978 | locus YJR066W, strain TOR1, active compounds read low 0.929 | locus YJR075W, strain HOC1, active compounds read low 0.985 | locus YKL009W, strain mrt4, active compounds read low 0.966 | locus YKL068W, active compounds read low 0.973 | locus YKL085W, strain MDH1 (second series), active compounds read low 0.983 | locus YKL085W, strain MDH1, active compounds read low 0.983 | locus YKL160W, strain elf1, active compounds read low 1.03 | locus YKR001C, strain vps1, active compounds read low 0.975 | locus YKR026C, strain gcn3, active compounds read low 1.03 | locus YKR091W, strain srl3, active compounds read low 1.02 | locus YLL001W, strain dnm1, active compounds read low 1.03 | locus YLL026W, active compounds read low 1.02 | locus YLL041C, strain sdh2, active compounds read low 1.02 | locus YLR027C, strain aat2, active compounds read low 1.03 | locus YLR039C, strain RIC1, active compounds read low 0.959 | locus YLR058C, strain SHM2, active compounds read low 0.973 | locus YLR102C, strain apc9, active compounds read low 0.974 | locus YLR113W, strain HOG1, active compounds read low 1.07 | locus YLR221C, strain rsa3, active compounds read low 1.01 | locus YLR258W, strain gsy2, active compounds read low 1.02 | locus YLR262C, strain YPT6 (second series), active compounds read low 1.04 | locus YLR262C, strain YPT6, active compounds read low 0.941 | locus YLR268W, strain sec22, active compounds read low 0.993 | locus YLR320W, strain mms22, active compounds read low 1.02 | locus YLR330W, strain CHS5, active compounds read low 0.992 | locus YLR342W, strain FKS1 (second series), active compounds read low 0.984 | locus YLR342W, strain FKS1, active compounds read low 1.03 | locus YLR357W, strain rsc2, active compounds read low 1.02 | locus YLR370C, strain arc18, active compounds read low 1.03 | locus YLR371W, strain rom2, active compounds read low 0.952 | locus YLR384C, strain iki3, active compounds read low 1.02 | locus YLR418C, strain cdc73, active compounds read low 0.93 | locus YML016C, strain PPZ1, active compounds read low 0.994 | locus YML032C, strain rad52, active compounds read low 0.97 | locus YML120C, strain ndi1, active compounds read low 1.02 | locus YML124C, strain tub3, active compounds read low 0.976 | locus YMR058W, strain fet3, active compounds read low 1.02 | locus YMR078C, strain ctf18, active compounds read low 0.963 | locus YMR125W, strain sto1, active compounds read low 1.06 | locus YMR129W, active compounds read low 1.03 | locus YMR205C, strain PFK2, active compounds read low 1.02 | locus YMR223W, strain ubp8, active compounds read low 0.941 | locus YMR231W, strain pep5, active compounds read low 1.01 | locus YMR307W, strain GAS1, active compounds read low 1 | locus YNL067W, strain RPL9B, active compounds read low 0.985 | locus YNL071W, strain lat1, active compounds read low 1.03 | locus YNL153C, strain GIM3, active compounds read low 0.987 | locus YNL183C, strain NPR1, active compounds read low 0.99 | locus YNL209W, strain ssb2, active compounds read low 1.02 | locus YNL233W, strain BNI4, active compounds read low 0.997 | locus YNL248C, strain rpa49, active compounds read low 1.02 | locus YNL250W, strain rad50, active compounds read low 0.964 | locus YNL271C, strain bni1, active compounds read low 0.978 | locus YNL298W, strain CLA4, active compounds read low 0.983 | locus YNL307C, strain MCK1, active compounds read low 0.973 | locus YNL322C, strain KRE1 (second series), active compounds read low 1.02 | locus YNL322C, strain KRE1, active compounds read low 0.987 | locus YNR049C, strain mso1, active compounds read low 1.02 | locus YNR052C, strain pop2, active compounds read low 0.989 | locus YOL012C, strain htz1 0.831 | locus YOL147C, strain pex11, active compounds read low 0.971 | locus YOR001W, strain rrp6, active compounds read low 1.01 | locus YOR061W, strain CKA2, active compounds read low 0.951 | locus YOR069W, strain VPS5, active compounds read low 0.992 | locus YOR070C, strain gyp1, active compounds read low 1.01 | locus YOR080W, strain dia2, active compounds read low 1.02 | locus YOR083W, strain WHI5, active compounds read low 1.02 | locus YOR106W, strain vam3, active compounds read low 1.04 | locus YOR136W, strain idh2, active compounds read low 0.977 | locus YOR144C, strain elg1, active compounds read low 0.97 | locus YOR184W, strain ser1, active compounds read low 0.98 | locus YOR231W, strain MKK1, active compounds read low 0.998 | locus YOR265W, strain rbl2, active compounds read low 1.03 | locus YOR270C, strain vph1, active compounds read low 1.08 | locus YOR290C, strain snf2, active compounds read low 1.02 | locus YOR316C, strain cot1, active compounds read low 0.971 | locus YPL051W, strain arl3, active compounds read low 1.03 | locus YPL055C, strain LGE1, active compounds read low 0.979 | locus YPL078C, strain atp4, active compounds read low 1.03 | locus YPL106C, strain sse1, active compounds read low 1.02 | locus YPL240C, strain hsp82, active compounds read low 1.04 | locus YPL256C, strain CLN2, active compounds read low 1.01 | locus YPR119W, strain clb2, active compounds read low 0.968 | locus YPR141C, strain kar3, active compounds read low 0.954 | locus YPR163C, strain tif3, active compounds read low 0.967 | locus YPR167C, strain met16, active compounds read low 0.958 | strain wtn01, active compounds read low 1.03
